Laboratory results taken from PubChem BioAssay (EPA / NIEHS).
Records with an inconclusive call do not appear. Activity calls are given as the source filed them. The calls were made as follows: active = hit-call score of the fitted dose curve at least 0.9, where 1 is the maximum; inconclusive = response in the unintended direction; inactive = score below 0.9.

Assay: ATG_M_32_TRANS: Attagene TRANS-FACTORIAL HepG2 Assay for M32 Transcription Factor (Internal Marker) (AID 2282984)
Details: HepG2 Attagene TRANS M32 internal marker reporter
Procedure: ATG_TRANS is a cell-based, multiplexed-readout assay that uses HepG2, a human liver cell line, with measurements taken at 24 hours after chemical dosing in a 24-well plate.ATG_M_32_TRANS is one of 30 assay component(s) measured or calculated from the ATG_TRANS assay. It is designed to make measurements of mRNA induction, a form of inducible reporter, as detected with fluorescence intensity signals by Reverse transcription polymerase chain reaction (RT-PCR) and Capillary electrophoresis technology.Data from the assay component ATG_M_32_TRANS was analyzed into 1 assay endpoint. This assay endpoint, ATG_M_32_TRANS, was analyzed in the positive analysis fitting direction relative to DMSO as the negative control and baseline of activity. Using a type of inducible reporter, measures of mRNA for gain-of-signal activity can be used to understand the background control at the transcription factor-level as they relate to the gene . Furthermore, this assay endpoint can be referred to as a secondary readout, because this assay has produced multiple assay endpoints where this one serves a background control function. To generalize the intended target to other relatable targets, this assay endpoint is annotated to the background measurement intended target family, where the subfamily is internal marker.
Human liver HepG2 cells are transiently transfected with multiple reporter transcription units (MRTUs) in 6-well plates using FuGene 6 reagent (Roche; 3 ml FuGene/1 mg DNA). The MRTU constructs are regulated by a cis-regulating element (promoter). […] A major difference between the CIS and TRANS system is that in CIS activities of endogenous TFs are measured, whereas the TRANS assay evaluates changes in activities of exogenous, chimeric NR-Gal4 proteins. […] At the end of 24 hour incubation, total RNA was isolated using TriZol reagent (Invitrogen). The isolated RNA is then reverse-transcribed using oligo(dT) primer and Mo-MLV reverse transcriptase (Invitrogen) with DNAse I (Ambion) treatment for 30 min. The one-tenth of the produced cDNA was amplified by PCR using Taq DNA polymerase (Invitrogen) and two reporter sequence-specific primers. The PCR products were fluorescently labeled by primer extension with 6-arboxyfluorescein (6-FAM) 5'-labeled reporter sequence-specific primer (2 min at 95 C, 20 s at 68 C and 10 min at 72 C) and these products were digested with 5U of HpaI (New England Biolabs) for 2h at 37 C. The fragments were purified using Qiaquick PCR columns (Qiagen), analyzed on an ABI 3130xL genetic analyzer (Applied Biosystems) with peak positions identified by using a set of X-rhodamine (ROX)-labeled MapMarker1000 molecular weight standards (BioVentures). The raw capillary electrophoresis data was processed using Attagraph software (Attagene).

outcome, inactive:
CCCC(=O)OCCC(C)CCC=C(C)C (stereo not given)
Cc1ccc(C(=O)O)o1
C=COCCOCCOCCOC=C
CN1[C@@H]2CC(OC(=O)[C@H](CO)c3ccccc3)C[C@H]1[C@@H]1O[C@@H]12 (stereo not given in full)
CC(C)c1cccc(O)c1
O=Cc1ccc(F)cc1
C=C(C)[C@@H]1CCC2=CC(=O)C[C@@H](C)[C@]2(C)C1
O=c1oc(=O)c2cc3c(=O)oc(=O)c3cc12
C=CC(C)(C)O
CC1(C)[C@H]2CC[C@]1(C)[C@H](O)C2
CC(=O)OCc1ccc2c(c1)OCO2
CCCCCCCCCCCCN(CCCCCCCCCCCC)CCCCCCCCCCCC
OCCCCCO
CC(CCO)CCc1ccccc1 (stereo not given)
CCCC(C)C=O (stereo not given)
CC1=CC(=O)NS(=O)(=O)O1
O=C(O)c1snc(Cl)c1Cl
C[Si](O[Si](C)(C)C)O[Si](C)(C)C
OCC(CO)(CO)COCC(CO)(CO)CO
COCCOCCOCCOCCOCCO
CCCCOCCOCCSC#N
Clc1nc(C(Cl)(Cl)Cl)c(Cl)c(Cl)c1Cl
c1cc(C(c2ccc(OCC3CO3)cc2)c2ccc(OCC3CO3)cc2)ccc1OCC1CO1 (stereo not given)
Nc1ccc(F)c([N+](=O)[O-])c1
c1ccc(CCCc2ccccn2)cc1
Nc1cccc(S(=O)(=O)c2cccc(N)c2)c1
CC(C)Oc1ccccc1O
CCCCCCCCCCCCOCCO
CC(C)=CCCC(C)=CCCC(C)=CCO
CO[Si](CCCn1c(=O)n(CCC[Si](OC)(OC)OC)c(=O)n(CCC[Si](OC)(OC)OC)c1=O)(OC)OC
CCCCCCOC(=O)CC
CCCCC(CC)COC(=O)/C=C\C(=O)OCC(CC)CCCC (stereo not given)
O=C(Cl)c1cccc(C(=O)Cl)c1
CC1(C)CCC(C)(C)c2cc(C(=O)Nc3ccc(C(=O)O)cc3)ccc21
CC(C)=CCC[C@H](C)CC=O
OC[C@H]1O[C@H](O[C@]2(CCl)O[C@H](CCl)[C@@H](O)[C@@H]2O)[C@H](O)[C@@H](O)[C@H]1Cl
CCCCCCCCCCCCCC(=O)O
CC(C#N)(CCC(=O)O)N=NC(C)(C#N)CCC(=O)O (stereo not given)
CCCCCCCCCCCCSC
Sc1nc(S)nc(S)n1
